# Measured values taken from ChEMBL document CHEMBL3988442, “University of Dundee, Small-Polar-MMV Screening Library” (2021).
# The campaign covered roughly 48,000 compounds. About 13,000 (27%) showed an effect of 50% or more. Some of the results follow.
# Test system: Wolbachia pipientis
# Assay: Anti-Wolbachia Cell-Based Screen
# Assay type: functional
# Parameters: scale not given: in the data most compounds retested in dose-response had high values
# Conditions: 5 µM
row,Compound,Percent Effect
1,COc1ccc(N(C)C(=O)C2CN(C)CCO2)cc1F (stereo not drawn),4.691%
2,Cc1nn(C)cc1S(=O)(=O)NCC(c1ccccc1Cl)N1CCCC1 (stereo not drawn),87.53%
3,O=C(Nc1cnccn1)[C@H]1CC[C@@H]2[C@@H](CCN2Cc2ccoc2)O1.O=C(O)C(F)(F)F,111.7%
4,CC(c1nccs1)n1cc(-c2cc(CN3CCCCC3)cs2)nn1 (stereo not drawn),17.2%
5,c1ccc(CCN2CCN(c3ccc4nncn4n3)CC2)cc1,80.05%
6,CCCN(C(=O)c1ccccn1)c1nc2c(s1)CCc1c-2cnn1C,-6.785%
7,Cc1cc(CN2CCCC2)cc(Oc2ccc(C(F)(F)F)cn2)c1,9.077%
8,CC(C)c1cc(N2CCN(c3ccc(O)cc3)CC2)n2nccc2n1,-10.08%
9,CCC(Nc1nc(CCN)nc2ccccc12)c1cccs1 (stereo not drawn),21.59%
10,Cc1cccc(CN(Cc2ccccn2)Cc2ncc(C(C)(C)C)o2)c1,-46.43%
11,O=C1CC(c2ccsc2)c2c(n(C3CCOCC3)[nH]c2=O)N1 (stereo not drawn),5.675%
12,CCN(CC(=O)Nc1c(C)n[nH]c1C)CC(O)c1ccc(C)cc1 (stereo not drawn),-7.699%
13,COC(=O)[C@H](CSC)Nc1nc(C2CCCC2)nc2c1cnn2C,-6.594%
14,Cc1cc(N2CCN(C(=O)Cc3ccc4c(c3)OCO4)CC2)cc(C)n1,-8.837%
15,CNC(=O)[C@@H]1C[C@@H](N)CN1C1CCN(c2ccccc2F)CC1,-6.416%
16,CN(C)S(=O)(=O)N1C[C@H]2CCC[C@@]2(COCc2ccccn2)C1.O=C(O)C(F)(F)F,5.963%
17,CN(Cc1nc(Cc2cccc(C(F)(F)F)c2)no1)C1CCOCC1,106.5%
18,CCS(=O)(=O)N1CCc2ccc(NC(=O)Nc3cccc(C)c3)cc21,127.7%
19,c1ccc(CN2C[C@H]3CC[C@@H]2CN(Cc2nnc(C4CC4)o2)C3)cc1,2.015%
20,Cc1cccc(CN(C(=O)CS(C)(=O)=O)C(C)C)c1,-6.499%
21,Cc1ccc(C)c2c(O)cc(CN3CCC(c4nncn4C)CC3)nc12,4.156%
22,CS(=O)(=O)NC[C@H]1OC[C@H]2CN(Cc3ccsc3)CC[C@H]21.O=C(O)C(F)(F)F,114.3%

row,Compound,Percent Effect
1,CS(=O)(=O)NCCNC(=O)c1ccc(OCc2ccccc2)nc1,7.359%
2,CCCn1ncc(CN(Cc2ccsc2)Cc2ccco2)c1C,-9.54%
3,CC1CCC(NS(=O)(=O)CC(=O)NC2(C(N)=O)CCCC2)CC1 (stereo not drawn),92.28%
4,COCc1ncc(-c2nccn2CCS(C)(=O)=O)cn1,120.2%
5,COc1ccc(CNCc2c(C)nc3sc(C)cn23)c(OC)c1OC,49.47%
6,O=C(NCCOc1ccc(F)c(F)c1)NCc1cccc(CO)c1,-4.638%
7,FC(F)(F)c1n[nH]c2c1CN(Cc1cn3ccccc3n1)CC2,10.05%
8,COc1ccc2c(ccn2CCC(=O)Nc2n[nH]c(CC(C)C)n2)c1,106.4%
9,CC(CNS(=O)(=O)c1cccc(Cl)c1)N1CCN(C)CC1 (stereo not drawn),3.313%
10,O=c1[nH]nc(CCCN2CCOCC2)n1Cc1cccc(F)c1,102.2%
11,COc1ccc(CNC(=O)CNc2cc3c(cc2Cl)OCCCO3)cc1,0.3306%
12,O=C1CCOCCN1Cc1ccc(Cl)c(Cl)c1,9.877%
13,COc1ccc(N2CCCN(C(=O)Cc3csc(C)n3)CC2)cc1,-1.36%
14,Cn1nccc1-c1ncc2c(c1C(=O)O)CCN(Cc1cccnc1)C2.O=C(O)C(F)(F)F.O=C(O)C(F)(F)F,-4.341%
15,CN(C)c1cc2c(nn1)CCN(C(=O)c1ccc(-n3cccn3)nc1)C2,103.2%
16,Cn1ccnc1-c1noc(NCc2ccc3c(c2)OCCO3)n1,-0.6068%
17,Cc1csc(NC(=O)[C@@H]2C[C@H]3[C@H](CCN3c3ncccn3)O2)n1.O=C(O)C(F)(F)F,118%
18,CC(NC(=O)Cc1ccccc1F)C(=O)N1CCS(=O)(=O)CC1 (stereo not drawn),-3.92%
19,CC(C)N1CCCC(C(=O)N2CCc3c(nc(CC4CC4)[nH]c3=O)C2)C1 (stereo not drawn),6.947%
20,O=C(O)C(F)(F)F.OCCN1CCC(F)(F)C2(CCN(c3cnccn3)C2)C1 (stereo not drawn),101.7%
21,CCCN(Cc1ccc(C(=O)NCC2COCCO2)c(=O)[nH]1)C1CC1 (stereo not drawn),2.285%
22,Cc1ccc(CN(C)C(=O)NCC(=O)NC(C)(C)C)s1,-5.904%

row,Compound,Percent Effect
1,CN1CC(=O)N(c2ccccc2)CC12CCN(Cc1nccs1)C2.O=C(O)C(F)(F)F.O=C(O)C(F)(F)F (stereo not drawn),-23.26%
2,CCc1c(C(=O)N2CCN(c3ncccn3)CC2)cnn1C(C)(C)C,6.599%
3,COc1cccc(CN(C)Cc2cc(C#N)ccc2F)c1OC,-16.49%
4,Cc1ccc(-c2ccc(C(=O)NCCS(N)(=O)=O)c(F)c2)cc1,17.06%
5,Cc1ccc(Cn2ccc(NS(C)(=O)=O)n2)cc1,-11.54%
6,O=C(C1CC=CC1)N1CC[C@H]2[C@@H]1CCC(=O)N2c1ccccc1,-0.4954%
7,CCc1noc(CC)c1CNC(=O)Nc1ccc2[nH]nnc2c1,5.627%
8,CNS(=O)(=O)c1cccc(C(C)NCc2nccn2C(C)C)c1 (stereo not drawn),-13.68%
9,CCn1cc(CN2CCCN(C(=O)CCN3CCCC3=O)CC2)cn1,112.3%
10,Cc1nc(-c2ccccc2)n(CC(=O)NC2CCCCC2)n1,105.1%
11,Cc1cc(NCc2nnc3n2CCCCC3)n2nc(C)c(C)c2n1,-13.55%
12,CCC(Nc1nc(C)nc2onc(C)c12)c1cccs1 (stereo not drawn),84.62%
13,CC(=O)c1ccc(-c2cnn(CC(=O)Nc3ccnn3C)c2)nc1,-6.817%
14,Cc1nn(-c2ccccc2)cc1C(=O)N1CCCC(n2cccn2)C1 (stereo not drawn),7.584%
15,CC(C)(C)Nc1nc(-c2cccnc2)c(-c2ccnc(NCCO)n2)s1,93.88%
16,Cc1ccc(N2CCc3ncnc(C)c3CC2)nn1,98.11%
17,CCc1ccc(C(=O)N2CCCC(n3cncn3)C2)o1 (stereo not drawn),-14.61%
18,Cn1cnnc1CNC(=O)CCCOc1ccccc1Cl,2.629%
19,Cc1ccc2c(c1)SCC(=O)N2CC(=O)N1CCCC1c1cc(C)on1 (stereo not drawn),-2.59%
20,CCC(C)C(=O)NCc1cc(Br)c(OC)c(OC)c1 (stereo not drawn),-3.921%
21,CC(C1CC1)N(C(=O)NCCCn1nc2ccccn2c1=O)C1CC1 (stereo not drawn),-19.29%
22,CN(C)C(=O)C1CN(Cc2ccc(C#N)cc2F)c2ccccc2O1 (stereo not drawn),-1.206%

row,Compound,Percent Effect
1,CS(=O)(=O)c1ncc(CN2CCCC(C(N)=O)C2)n1CC1CCCCC1 (stereo not drawn),6.801%
2,COC(=O)c1ccc(C(=O)N2CCCC(Nc3ccc(F)cc3)C2)cc1 (stereo not drawn),-50.64%
3,CC(C)(C)c1nnc(CN2CCn3c(nnc3C3CC3)C2)o1,-1.017%
4,O=C1CCNc2ncc(-c3cccc(Cl)c3)cc2CN1C1CC1,104.4%
5,Cn1nnn(-c2ccc(NS(=O)(=O)c3ccc(Br)cc3)cc2)c1=O,-3.296%
6,COc1cccc2c1OCC(C(=O)N(C)CCCc1cnn(C)c1)C2 (stereo not drawn),-4.921%
7,CC(C)N(CCNC(=O)c1[nH]nc2ccc(I)cc12)C(C)C,-4.489%
8,O=C(O)CCc1cc2n(n1)CCCN(C(=O)c1ccc3cc[nH]c3c1)C2,-27.67%
9,CCNC(=O)N1CC[C@H]2CC(=O)N(CCN3CCNC3=O)CC[C@H]2C1,12.62%
10,O=C(NC1(c2nnn(CC3CC3)n2)CCCC1)c1ccccc1,-31.69%
11,COc1ccnc(N(C)Cc2c(C)noc2C)n1,0.6416%
12,Cn1nc(C(=O)N2CCSCC2)cc1NC(=O)c1ccccc1,96.7%
13,CC(C)c1cnc(CN2CCCS2(=O)=O)o1,3.272%
14,Cc1cc(C)c(CNC(=O)N2CCN(c3ncccn3)CC2)c(=O)[nH]1,-5.06%
15,O=C1CCCN1CCCC(=O)N1CCCC(Cc2cccnc2)C1 (stereo not drawn),77.87%
16,Cc1nc(C)c(-c2ccn(CC(=O)Nc3cnn(C)n3)n2)s1,-4.351%
17,Cc1cc(NCc2cccnc2)n2nc(C)cc2n1,12.04%
18,COCCN1C[C@H]2CN(C(=O)c3ccc4c(c3)OCO4)CCN2C1=O,-8.36%
19,CCC(=O)N(CCC(=O)O)Cc1ccc(F)c(F)c1,121.4%
20,Cc1cccc(NC(=O)N2CCC3(CC(=O)N(c4ccsc4)C3)C2)c1 (stereo not drawn),111.9%
21,Cc1ccccc1N1CC2(CCN(Cc3nccn3C)C2)CC1=O.O=C(O)C(F)(F)F (stereo not drawn),12.68%
22,CCc1ncncc1C(=O)N1CCOC(c2nc(C)n[nH]2)C1 (stereo not drawn),2.402%

row,Compound,Percent Effect
1,CN(C)c1cnn(CC(=O)N2CCN(Cc3cccs3)CC2)c(=O)c1,2.186%
2,Cc1cccc(OCCCNC(=O)NC(C)c2nncn2C)c1 (stereo not drawn),6.947%
3,Cn1ccc2c(C(=O)NCC3(C(N)=O)CCOCC3)cccc21,-19.6%
4,CCN(Cc1cc(F)c(OC)c(Cl)c1)Cc1noc(CC(C)C)n1,-0.0931%
5,CCn1cc(CN2CCC(c3[nH]ncc3S(C)(=O)=O)C2)cn1 (stereo not drawn),105.5%
6,CCn1nc2c(cc1=O)CN(c1nc3ccccc3s1)CC2,17.49%
7,Cc1ccnc(CC(C)N(C)c2cc(CN)nc(C)n2)c1 (stereo not drawn),-4.516%
8,COc1cc(C)nc(N2CCN(C(=O)CCn3cc(C)cn3)CC2)n1,-7.08%
9,CN(C)c1ncc(-c2cc(C(=O)NCCC#N)n(CC3CC3)c2)cn1.O=C(O)C(F)(F)F,101.1%
10,CC(=O)N1C[C@H]2CCCN(c3ncc(C)cn3)[C@H]2C1,4.198%
11,COc1cc(F)ccc1N1CCN(Cc2nc(C)c(C)o2)CC1,-8.318%
12,Cc1cc(C(=O)Nc2nnn[nH]2)ccc1I,-9.005%
13,CNC(=O)CSC(C)c1ccc(Br)cc1 (stereo not drawn),-4.092%
14,CN(C)C(=O)c1cc2c(s1)CCN(C(=O)CCCN1CCCCC1)C2,-52.48%
15,CCc1nc(N)nc(N2CCCC3(CCN(C)CC3)CC2)c1C,62.58%
16,CCCN(CC)Cn1ncc2cn(-c3ccccc3)nc2c1=O,21.01%
17,Cc1ccc(OCCN(C)Cc2nccn2C)c(C)c1,1.849%
18,CCN(C)c1ncnc2c1CCN(C(=O)c1ccc(C)o1)CC2,16.8%
19,COc1ccc2[nH]c(C[C@@H]3C[C@@H](C(C)C)[C@H](CN(C)C)C=C3C)nc2c1,-3.029%
20,O=C(c1cnc(NCCC2CCCO2)c(Cl)c1)N1CCOCC1 (stereo not drawn),-6.598%
